High-throughput results from PubChem.
This is one part of a sample in which hits are shown more often than they occur.
DT40 TDP1 CPT – qHTS for Inhibitors of human tyrosyl-DNA phosphodiesterase 1 (TDP1): qHTS in cells in presence of CPT. actives 12% (n = 420,000). AID 686979, 2013. chicken DT40 Tdp1-/-;hTDP1 cells + 20 nM CPT, ATP luminescence, 48 h. Potency, µM (titrated, usually from 46.2 µM), without a hit: top-dose activity change, negative = growth inhibition, most hits filed as inhibitors; note: potency is the fitted concentration of half-maximal effect; nearly all actives have a fitted effect of over 55% in size
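Cell growth measured by CellTiter-Glo luminescence after a minimum 48 h, 37 C compound exposure with 20 nM CPT in Tdp1-knockout DT40 cells stably expressing hTDP1, seeded 400/well; qHTS titration format.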
HT1080-NT tox – qHTS for induction of synthetic lethality in tumor cells producing 2HG: qHTS for the HT-1080-NT fibrosarcoma cell line | HT-1080-NT fibrosarcoma viability, CellTiter-Glo ATP luminescence, 48 h | Potency, µM (top dose mostly 46.1 µM), for the others: at the top dose activity, negative = less viability, usual class: cytotoxic | actives 1.6% (n = 360,000) | AID 686970, 2013;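 note: NT is the 2HG producing partner of a matched IDH1 knockdown line; potency is the fitted concentration of half-maximal effect; 0% = DMSO-treated cells and -100% = media-only wells without cells; nearly all actives have a fitted effect of over 55% in size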
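Viability of the 2HG-overproducing fibrosarcoma line after 48 hours of compound exposure at 37 degrees C was determined by luminescence with CellTiter-Glo, and concentration-effect curves were then fitted and categorized.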
12-LOX inh – Primary qHTS assay for inhibitors of human arachidonate 12S-lipoxygenase (ALOX12): Round 2. Polyunsaturated fatty acid lipoxygenase ALOX12 (Homo sapiens), P18054. actives 1.1% (n = 580,000). purified 12hLO, xylenol orange hydroperoxide absorbance. Potency, µM (series often up to 108 µM), for the others: top-dose activity change, negative = inhibition, usual class: inhibitors; note: potency is the fitted concentration of half-maximal effect
Target sequence (P18054 whole entry, looked up): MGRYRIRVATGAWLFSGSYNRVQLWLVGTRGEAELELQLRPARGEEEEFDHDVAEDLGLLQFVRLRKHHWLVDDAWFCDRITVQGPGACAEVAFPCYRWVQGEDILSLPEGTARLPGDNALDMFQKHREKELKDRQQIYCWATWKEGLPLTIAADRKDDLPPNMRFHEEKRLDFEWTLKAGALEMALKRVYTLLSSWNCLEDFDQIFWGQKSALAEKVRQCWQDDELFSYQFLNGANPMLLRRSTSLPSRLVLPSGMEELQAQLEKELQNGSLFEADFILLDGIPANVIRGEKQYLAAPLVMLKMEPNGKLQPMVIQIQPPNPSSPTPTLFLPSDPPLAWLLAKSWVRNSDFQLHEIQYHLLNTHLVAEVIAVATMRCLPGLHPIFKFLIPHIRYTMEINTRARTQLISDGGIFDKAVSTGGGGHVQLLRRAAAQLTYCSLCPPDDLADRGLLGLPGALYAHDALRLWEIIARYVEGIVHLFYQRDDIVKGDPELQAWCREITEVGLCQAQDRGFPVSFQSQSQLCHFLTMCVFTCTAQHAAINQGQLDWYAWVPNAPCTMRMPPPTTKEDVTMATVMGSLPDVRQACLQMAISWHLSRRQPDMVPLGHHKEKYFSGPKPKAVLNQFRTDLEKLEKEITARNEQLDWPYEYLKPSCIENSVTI
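Purified human 12hLO (150 nM final) in 25 mM Hepes, 0.01% Triton X-100, pH 7.0 was preincubated 15 min at room temperature with compound. Then 40 uM arachidonic acid was added, 30 min. Hydroperoxide was read by Fe-XO absorbance ratio 573/405 nm.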
IL1B secr inh – qHTS for Inhibitors of Inflammasome Signaling: IL-1-beta AlphaLISA Primary Screen; activity change, % at 57.5 µM; AID 743279, 2014; THP-1 LPS/ATP IL-1B secretion, AlphaLISA, 16 h; active compounds read low; actives 4.7% (n = 360,000); in the data active = activity change below about -50%; inconclusive = mostly about -30% to -49%
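THP-1 cells pretreated 1 hr with compounds (up to 57.5 uM final), then stimulated with LPS (250 ng/mL final) plus ATP (1.25 mM final); secreted IL-1B measured by AlphaLISA after 16 hr, decreased signal indicating inhibition.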
TDP1 cell noCPT – qHTS for Inhibitors of human tyrosyl-DNA phosphodiesterase 1 (TDP1): qHTS in cells in absence of CPT | DT40 Tdp1-/- hTDP1 cells, no CPT, ATP luminescence, 48 h | Potency, µM (series often up to 46.2 µM), for the others: at the top dose activity change, negative = growth inhibition, hits mostly inhibitors | actives 15% (n = 420,000); note: potency is the fitted concentration of half-maximal effect; nearly all actives have a fitted effect of over 55% in size
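DT40 Tdp1-/-;hTDP1 cells, no CPT (DMSO vehicle only), 400 cells/well; compounds pin-transferred; ≥48 hr, 37 °C; CellTiter-Glo 30 min RT dark, luminescence read.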
HT1080 IDH1KD tx – qHTS for induction of synthetic lethality in tumor cells producing 2HG: qHTS for the HT-1080-IDH1KD cell line | actives 2% (n = 360,000) | HT-1080 IDH1 knockdown viability, ATP luminescence, 48 h | Potency, µM (highest dose often 46.1 µM), for inactives: at the highest dose activity, negative = toxicity, most hits filed as cytotoxic;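 note: potency is the fitted concentration of half-maximal effect; 0% = DMSO wells and -100% = cell-free medium wells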
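% activity derives from luminescence (CellTiter-Glo), normalised to DMSO and no-cell wells. HT-1080-IDH1KD cells, 750/well, had 48 h compound exposure at 37 °C.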
* marks the source's active call; other numbers are inactive results; i = inactive; ? = inconclusive; / = no result given; [ ] = remark or other dose. Unless noted, calls come from the whole dose curve; as a rule, active = well fitted curve in the direction sought with a large enough effect; inconclusive = small, poorly fitted or top-dose-only effect, or another doubt; inactive = no such curve, though single readings can be large; an effect the other way counts as inactive or inconclusive. Unless noted, % is set by controls: 0 for no effect and ±100 for the full control effect.

SMILES	DT40 TDP1 CPT	HT1080-NT tox	12-LOX inh	IL1B secr inh	TDP1 cell noCPT	HT1080 IDH1KD tx
O=C(Nc1ccc2ccccc2n1)c1ccc(S(=O)(=O)N2CCCC2)cc1	/	/	-22.0%	/	/	/
CCCCCCSc1ccc(-c2nc3ccccn3c2NCCCC)cc1	23.1µM*	2.3%	-26.1%	?	14.6µM*	3.9%
CCCCCCn1c(=O)n2n(c1=O)C[C@]1(OC(=O)Nc3cccs3)CN(S(=O)(=O)c3ccc(C)cc3)C[C@]1(O)C2	20.6µM*	-18.3%	35.5µM*	-51.4*	13µM*	-19.7%
Cc1cc(NC(=O)C2CCN(S(=O)(=O)c3cnc[nH]3)CC2)ccc1Br	-12.6%	-22.6%	0.0%	-56.7*	?	-17.0%
CCOc1ccccc1NC(=O)COc1coc(CN2CCCc3ccccc32)cc1=O	?	-6.9%	-15.6%	2.3	?	-10.0%
O=c1cc(-c2ccccc2)n(S(=O)(=O)c2ccccc2)o1	-0.9%	0.4%	10µM*	-7.8	-10.9%	-4.4%
CCOc1ccc(/C=N/NC(=O)c2c(-c3ccccc3)noc2C)cc1	13.9%	18.6%	3.8%	41.4	-29.7%	14.7%
CN1CCN(S(=O)(=O)c2cc3cc(F)ccc3oc2=O)CC1	/	/	2.8%	/	/	/
Nc1[nH]c(C(=O)c2ccccc2)c(-c2ccc(Br)cc2)c1C(=O)c1ccc(Br)cc1	-13.3%	14.4%	?	37.8	-14.4%	4.7%
O=C(CCCc1ccccc1)Nc1ccc(Br)cc1F	14.6µM*	1.1%	/	-11.3	?	-6.0%
O=C(c1cccnn1)N1CC(F)(F)C[C@H]1c1nc(-c2ccccc2)no1	/	/	27.0%	/	/	/
COc1ccccc1NC(=O)Cn1c(=O)n(-c2ccccc2Cl)c(=O)c2sc3ccccc3c21	?	/	-28.5%	/	10.3µM*	/
Cn1c(=O)c2c(-c3ccc(Cl)cc3)n(Cc3ccccc3)cc2n(C)c1=O	/	/	-15.6%	/	/	/
Cc1nn(-c2ccc(C(=O)OC(C)C)cc2)c(C)c1[N+](=O)[O-]	-0.8%	6.7%	-8.9%	-9.3	25.9µM*	-0.4%
CCNC(=O)NC(=O)C(C)NC(C)c1cccc(C(F)(F)F)c1 (configuration not stated)	/	/	26.4%	/	/	/
COc1ccc(O[C@H]2COCCN(C(=O)c3ccc(C(F)(F)F)cc3)C2)cc1	/	/	97.2%[176 µM]	/	/	/
CCCCNc1nc(-c2ccncc2)nc2ccccc12	/	/	-9.2%	/	/	/
Cc1cccc(N2CCN(C(=O)c3cc4ccc(F)cc4nc3C)CC2)c1C	/	/	-58.1%	/	/	/
CO/N=C1\CCCc2c(C(=O)NN)sc(SC)c21	?	16.4µM*	71.9%	36.0	?	16.4µM*
Cc1cc2c3c(c1)C1(C(=O)N3C(C)(C)CC2C)C(C#N)=C(N)Oc2cc(O)ccc21 (configuration not stated)	-13.4%	?	?	-25.1	25.1µM*	?
CC(C)(C)c1ccc(OCc2ccc(C(=O)N/N=C3\CC4CC=CC34)cc2)cc1 (configuration not stated)	13µM*	?	13.4%	48.6	14.6µM*	?
CCOC(=O)C1(Cc2cccc(Cl)c2)CCCN(C(=O)c2cc(C(C)C)nn2C)C1 (configuration not stated)	14.6µM*	-3.3%	114.4%	?	?	-6.5%
CCC(C)(C)C1CCc2c(sc(NC(=O)c3cccc4ccccc34)c2C#N)C1 (configuration not stated)	/	/	32.1%	/	/	/
COc1ccc(-c2nc(/C=C/C(=O)NC(C)C3CC4CCC3C4)cs2)cc1 (configuration not stated)	/	/	-31.3%	/	/	/
COc1ccc2c(-c3cnc(N4CCOCC4)nc3)c(-c3ccc(S(C)(=O)=O)cc3)sc2c1	14.6µM*	3.2%	-11.7%	-29.3	14.6µM*	11.0%
SMILES	DT40 TDP1 CPT	HT1080-NT tox	12-LOX inh	IL1B secr inh	TDP1 cell noCPT	HT1080 IDH1KD tx
CCNC(=O)c1ccc(CN2C(=O)C(C)=C(c3ccc(C)c(C)c3)S2(=O)=O)cc1	/	/	-11.7%	/	/	/
c1ccc(COc2ccc(-c3cc4nc(NCc5ccc6c(c5)OCO6)ccn4n3)cc2)cc1	18.4µM*	-19.2%	7.4%	44.9	7.31µM*	?
c1ccc(-c2nnc(C(c3ccccc3)c3ccccc3)o2)cc1	25.9µM*	-0.9%	-0.3%	-8.7	18.4µM*	0.2%
CC(C)C(=O)N1CCN(c2ccccc2NC(=S)NC(=O)c2ccco2)CC1	16.4µM*	-0.3%	0.0%	-2.3	?	-6.8%
CCN1CCN(Cc2ccc(NC(=O)c3ccc(C)c(NC(=O)C[C@@H]4NC(=O)[C@H](Cc5ccccc5)NC4=O)c3)cc2C(F)(F)F)CC1	4.6%	9.5%	45.0%	63.6	0.0%	0.0%
COc1ncc(-c2ccc3nccc(-c4ccnnc4)c3c2)cc1NS(=O)(=O)c1ccc(F)cc1F	/	/	-12.3%[57.4 µM]	/	/	/
CC[C@@]1(c2cccc(C)c2)C(=O)N(C(=O)OC)N1C(=O)OC	18.4µM*	9.1%	6.6%	-88.3*	18.4µM*	10.6%
COc1cccc(/C=N/NC(=S)Nc2cccnc2)c1	2.31µM*	-1.7%	-16.3%	-5.6	4.61µM*	1.5%
CCN(C)C(=O)CN1C[C@@H]2C[C@H]1C(=O)N2c1cc(-c2ccccc2)ccc1OC	/	/	16.6%	/	/	/
CN1CCN(c2ncc3nc(-c4ccccc4)c(=O)n(CCC#N)c3n2)CC1	?	/	95.4%	/	16.4µM*	/
O=C(Cn1c(=O)[nH]c2ccccc2c1=O)N1CCCCCC1	/	/	14.6%	/	/	/
COc1ccc(-c2nnn(CC(=O)N(Cc3ccco3)C(C(=O)NCC3CCCO3)c3ccco3)n2)cc1 (configuration not stated)	?	3.6%	-25.2%	-22.6	?	-14.6%
CNC(=O)c1noc([C@@H]2CC(F)(F)CN2Cc2ccc[nH]2)n1	/	/	18.4%	/	/	/
O=C(c1cc2ccccc2o1)n1nnc2ccccc21	0.4%	5.5%	32.2%	12.8	-20.1%	4.1%
CC(=O)c1ccc(N2CCN(S(=O)(=O)c3cc(-c4noc(C)n4)ccc3C)CC2)cc1	?	/	-12.3%	/	2.2%	/
